Source: PubChem (several laboratories)
Shn3 inh set2: reduction of Shn3 3'UTR firefly luciferase signal, primary screen, Schnurri-3 inhibitor project, cell-based, Clone20 osteoblasts, set 2. Clone20 osteoblast Shn3 3'UTR firefly luciferase, 24 h. inhibition, % at 12.5 µM. 0.52% of 360,000 active;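 active = mean inhibition of at least 75% with every replicate also reaching 75%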;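 also: 0% = median of neutral control wells and 100% = pilot-screen positive control compound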
SRC1 inh: SRC1 coactivator transcriptional activity inhibitors, primary screen, cell-based, luminescence; inhibition, % at 3.6 µM; Nuclear receptor coactivator 1 (Homo sapiens), Q15788; AID 588354, 2011; HEK293 GAL4-SRC1 luciferase reporter; 0.12% of 360,000 active;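 active = inhibition above the campaign mean plus 3 SD, with each screening campaign given its own cutoff, cut at about 60% in these data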;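 also: 0% = DMSO treated cells and 100% = gossypol at 36 µM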
NR5A2 inv ag: LRH-1 (NR5A2) inverse agonists, primary screen, cell-based, luminescence, HEK293T, StAR-luciferase reporter; AID 602396, 2012; inhibition, % at 3.6 µM; LRH-1 transfected, 24 h; 0.13% of 360,000 active;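 active = inhibition above the mean inhibition of all tested compounds plus 3 SD, cut at about 73% in these data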;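 also: 0% = DMSO wells and 100% = reporter-only cells lacking LRH-1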
Target sequence (O00482 whole entry, looked up): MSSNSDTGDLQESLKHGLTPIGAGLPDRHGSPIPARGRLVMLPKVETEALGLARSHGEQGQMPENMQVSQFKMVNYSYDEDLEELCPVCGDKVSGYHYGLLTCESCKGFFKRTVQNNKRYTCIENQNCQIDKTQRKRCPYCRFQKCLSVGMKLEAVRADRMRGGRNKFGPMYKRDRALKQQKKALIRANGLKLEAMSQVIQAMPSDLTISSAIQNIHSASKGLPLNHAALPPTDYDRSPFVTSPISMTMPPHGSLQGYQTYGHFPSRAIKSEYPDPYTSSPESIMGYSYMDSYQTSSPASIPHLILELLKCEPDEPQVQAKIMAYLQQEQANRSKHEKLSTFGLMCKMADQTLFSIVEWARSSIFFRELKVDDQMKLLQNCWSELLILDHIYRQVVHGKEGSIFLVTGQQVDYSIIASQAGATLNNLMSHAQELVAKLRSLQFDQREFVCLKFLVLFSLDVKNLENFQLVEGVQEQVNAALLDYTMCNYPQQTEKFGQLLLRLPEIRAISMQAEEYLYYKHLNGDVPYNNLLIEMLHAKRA
NCOA2 inhibitor: inhibition of GAL4-SRC2 driven luciferase reporter, primary screen, SRC2 inhibitor project, cell-based, luminescence; Nuclear receptor coactivator 2 (Homo sapiens), Q15596; HEK293 GAL4-SRC2 luciferase reporter; inhibition, % at 9 µM; 0.17% of 370,000 active;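 active = inhibition above the mean inhibition of all tested compounds plus 3 SD, set per campaign, cut at about 52% in these data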;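 also: 0% = DMSO treated cells and 100% = cells given Gossypol at 36 µM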
SRC3 inh: SRC3 coactivator transcriptional activity inhibitors, primary screen, cell-based, luminescence. Nuclear receptor coactivator 3 (Homo sapiens), Q9Y6Q9. HEK293 GAL4-SRC3 luciferase reporter. inhibition, % at 3.6 µM. 0.17% of 360,000 active;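 active = inhibition above a per-campaign cutoff, the mean of all compounds plus 3 SD, cut at about 60% in these data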;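 also: 0% = DMSO-treated cells and 100% = gossypol-treated cells at 36 µM; higher means less SRC3-driven luciferase light from the GAL4 reporter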
EBV LMP1 NFkB: EBV LMP1-driven NF-kappaB luciferase reporter inhibitors, primary screen, cell-based, luminescence, single point; LMP1-induced NF-kappaB luciferase reporter cells; inhibition, % at 12.5 µM; 0.69% of 350,000 active; in the data active = inhibition above about 41%;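 also: 0% = neutral control wells and 100% = reference inhibitor control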
Active calls of the source: *; / = no result shown. Compounds with a hit are over-represented: about 1.2% of the library has one in this group of screens.

SMILES	Shn3 inh set2	SRC1 inh	NR5A2 inv ag	NCOA2 inhibitor	SRC3 inh	EBV LMP1 NFkB
CCOc1ccc(N(CC(=O)Nc2c(C)n(C)n(-c3ccccc3)c2=O)S(=O)(=O)c2cccs2)cc1	/	/	/	-21.4	/	/
COc1cc(SC)ccc1C(=O)Nc1ncc(C)s1	41.0	-13.2	-37.2	53.0*	10.9	74.2*
COc1ccc(-c2cc3nc(C)n(N)c(=O)c3s2)cc1	88.6*	58.2	28.4	70.9*	70.2*	76.2*
Cn1cnnc1SCC(=O)Nc1ccc(S(=O)(=O)N2CCCC2)cc1	-15.3	9.2	0.1	-6.4	-4.6	1.5
Oc1ccc(Oc2ccc3c(C(F)(F)F)cc(C(F)(F)F)nc3n2)cc1	26.2	-3.2	18.4	11.0	23.5	47.7*
C=CC(=O)Nc1cccc(Nc2nc(N[C@H]3CC[C@H](N(C)C)CC3)nc3c2ncn3C(C)C)c1	67.9	87.6*	98.4*	/	87.0*	91.5*
CN(C)S(=O)(=O)c1ccc(C(=O)NCC2CC2(Cl)Cl)cc1 (stereo unspecified)	-16.1	5.4	0.6	-11.0	-0.5	43.3*
O=C(NC1CCCCN(Cc2cccc(Cl)c2)C1=O)c1ccc2ccccc2c1 (stereo unspecified)	/	/	/	-6.1	/	/
COc1ccc(CN2CN3Cc4ccc(C)cc4C3CS2(=O)=O)cc1 (stereo unspecified)	/	/	/	3.2	/	/
NC(=O)CC(NC(=O)c1ccc(Br)cc1)c1ccc(N2CCCCCC2)c([N+](=O)[O-])c1 (stereo unspecified)	89.5*	-0.7	21.8	37.8	19.6	17.1
O=C(CN1C(=O)NC(c2ccccc2)(c2ccccc2)C1=O)NCc1ccccc1	13.1	4.8	-14.0	-26.1	-23.9	-2.2
Cc1ccc(N(Cc2cc(=O)[nH]c3ccccc23)C(=O)CCl)c(C)c1	-4.4	27.1	59.8	68.6*	41.6	46.9*
Cc1ccc(C(NC(=O)C(C)C)c2cc([N+](=O)[O-])c3cccnc3c2O)cc1 (stereo unspecified)	53.6	7.9	11.3	-14.9	-1.7	13.9
CCCCCn1nnnc1C1(C)CSCC(=O)N1Cc1ccco1 (stereo unspecified)	/	/	/	-12.2	/	/
Cc1nc(N2CCN(C(=O)c3ccco3)CC2)c2c3c(sc2n1)CCCC3	23.6	1.8	-14.5	1.0	1.2	6.6
Cn1c(=O)c([N+](=O)[O-])c(Cl)c2ccccc21	97.0*	-22.3	18.8	-64.6	-12.8	14.3
C[C@H]1COc2cc(Br)ccc2S(=O)(=O)N1Cc1cn(CC2CCCCC2)nn1	/	/	/	-5.6	/	/
COc1ccc(-c2nsc3c(N4CCCCC4C)ncnc23)cc1 (stereo unspecified)	82.3	89.0*	85.9*	82.0*	88.6*	73.3*
O=C(OCc1nc2ccccc2s1)[C@@H]1CCCN1S(=O)(=O)c1ccccc1F	-23.7	-41.1	-25.2	-24.6	-19.5	76.8*
CC(=O)Nc1ccc(NC(=O)C(C)OC(=O)c2ccccc2NS(=O)(=O)c2cccs2)cc1 (stereo unspecified)	-5.5	6.7	0.4	-30.6	-7.6	-0.9
CN(Cc1cccc(F)c1)C(=O)CN1CCN(S(=O)(=O)c2ccc3c(c2)OCCCO3)CC1	-7.2	7.5	-0.6	17.4	10.3	-3.4
COc1cc(C=Nn2c(-c3cc(-c4ccccc4)n[nH]3)n[nH]c2=S)ccc1OC(C)=O	/	/	/	-29.0	/	/
O=[N+]([O-])c1nn(-c2ccc3c(c2)OCCO3)n(O)c1=Nc1ccccc1	66.2	76.4*	93.9*	83.8*	85.0*	75.3*
Cc1ccsc1/C=C/c1ccc2ccccc2n1	7.6	-88.2	-72.3	-18.2	-58.1	69.6*
CCCCN(CC)c1nc(-c2ccncc2)nc2ccccc12	11.0	11.8	7.2	-11.7	0.7	5.8
COc1cccc(/C=N/NC(=O)CN2CC(c3ccccc3)CC2=O)c1OC (stereo unspecified)	13.0	7.7	28.3	-6.4	9.5	74.6*
COC(=O)[C@]12C[C@H](CC(=O)NCc3cccs3)C(=O)N(Cc3ccco3)C1=C[C@H](C(C)C)O[C@@H]2C1CC1	/	/	/	1.1	/	/
Cc1nc2cc(-c3ccccc3)sc2c(=O)n1N	73.3	-15.6	-61.7	49.1	0.9	73.8*
